Screens deposited in PubChem by The Scripps Research Institute Molecular Screening Center.
hgDAF-12 ag: hgDAF-12 agonism, primary luciferase screen; HEK293 GAL4-hgDAF12 UAS-luciferase reporter, agonist luminescence; normalized to butyrate control; activation, % at 6.8 µM; hit rate 1.8% among 370,000;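 active = activation above a cutoff set at the mean of all screened compounds plus 3 SD, cut at about 10% in these data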;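 note: 0% = DMSO wells and 100% = sodium butyrate wells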
hcDAF-12 act: activators of H. contortus DAF-12 nuclear receptor; HEK293 hcDAF-12 lit1-tk-luc reporter, luminescence; 0% DMSO, 100% Δ7-dafachronic acid; activation, % at 6.8 µM; hit rate 1.4% among 370,000;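 active = activation above the mean of all tested compounds plus 3 SD, cut at about 5.5% in these data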;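 note: 100% = response to 3 µM Δ7-dafachronic acid high control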
ssDAF-12 act: S. stercoralis DAF-12 activation, primary screen; HEK293 ssDAF-12/GRIP1 lit1-tk-luc reporter, luminescence; % of 3 µM dafachronic acid response; activation, % at 6.8 µM; hit rate 1% among 370,000;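 active = activation above the mean over all tested compounds plus 3 SD, cut at about 0.9% in these data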;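 note: 0% = DMSO-only wells and 100% = 3 µM delta7-dafachronic acid wells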
DAX1 inh-1: inhibitors of DAX1 repression of SF-1 activated StAR promoter | HEK293T StAR-luciferase reporter, SF-1/DAX-1 repression relief | inhibition, % at 6.8 µM | hit rate 1.1% among 370,000 | AID 652010;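 active = inhibition above the mean over all tested compounds plus 3 SD, cut at about 3.6% in these data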;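 note: 0% = DAX-1 cells with DMSO and 100% = cells lacking DAX-1 with DMSO; higher inhibition means more luminescence from relief of DAX-1 repression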
DAX1 inh-2: inhibits human nuclear receptor DAX1; hit rate 0.99% among 340,000; HEK293 Gal4-DAX1 luciferase reporter, luminescence; inhibition, % at 6.75 µM;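 active = inhibition above the mean over all tested compounds plus 3 SD, cut at about 4.2% in these data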;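 note: 0% = DAX1-transfected cells with DMSO and 100% = empty-vector control cells with DMSO; inhibition shows as a rise in luminescence from relieved DAX1 repression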
Target sequence (P51843 207-470 limits assumed): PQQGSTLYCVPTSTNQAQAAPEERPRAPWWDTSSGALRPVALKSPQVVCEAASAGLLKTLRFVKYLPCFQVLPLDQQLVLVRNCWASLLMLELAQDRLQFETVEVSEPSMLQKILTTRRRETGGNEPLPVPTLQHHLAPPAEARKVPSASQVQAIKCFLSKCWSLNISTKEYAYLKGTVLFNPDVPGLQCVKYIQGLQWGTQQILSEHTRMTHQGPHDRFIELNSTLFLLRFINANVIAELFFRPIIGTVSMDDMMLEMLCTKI
Active calls of the source: *; / = no result shown. In the library only some 4.1% were active in any assay of this set; here they are far more common.

SMILES	hgDAF-12 ag	hcDAF-12 act	ssDAF-12 act	DAX1 inh-1	DAX1 inh-2
COc1ccc(CNC(=O)Cc2c(C(=O)O)[nH]c3ccccc23)cc1	0	0	1	0	1
Cc1cc2c(NC(=O)Nc3ccccc3)cccc2nn1	-1	-2	-1	0	5.4*
Cc1ccccc1NS(=O)(=O)c1nnc(NC(=O)c2ccccc2C)s1	0	6.2*	0	1	2
CN(Cc1c(C(=O)N/N=C/c2ccccc2O)nnn1-c1nonc1N)C1CCCCC1	1	1	-1	-1	1
O=C(NCCCn1cccn1)c1cc(COc2ccccc2)on1	8	2	0	3	4.2*
Cc1ccc(S(=O)(=O)c2nc(Nc3ccccc3C#N)sc2Cl)cc1	-2	6.3*	-1	0	0
CC(C)OC(=O)[C@@H](Cc1ccccc1)N[C@H](/C=C/c1ccccc1)[C@@H](O)Cc1ccccc1	4	2	-1	0	/
N/C(=N\OC(=O)Nc1ccccc1)c1ncc(C(F)(F)F)cc1Cl	0	5.6*	0	0	2
CCOC(=O)N1CCN(C(=O)c2ccc3c(c2)N(Cc2cccc(Cl)c2)C(=O)c2ccccc2S3=O)CC1 (stereo not drawn)	5	-2	-1	0	-1
COc1ccc(/C=N/Nc2ccccc2C(=O)O)cc1Cn1cc([N+](=O)[O-])cn1	8	2	1.1*	1	3
O=S(=O)(Nc1nc2ccccc2nc1N1CCc2ccccc2C1)c1ccc(Br)cc1	16*	22*	2.4*	5.8*	-1
CCOC(=O)/C(=C\Nc1cccc(OCc2ccccc2)c1)NC(=O)c1ccccc1	-1	-1	-1	0	/
O=C(OC12CCCN(C1)/C(=C/c1ccc(Cl)cc1)C2)c1ccco1 (stereo not drawn)	-3	-2	-1	1	/
CCCCN(C(=O)c1ccc(S(=O)(=O)N(C)c2ccccc2)cc1)c1c(N)n(CCC)c(=O)[nH]c1=O	1	0	-1	4.4*	1
COC(=O)C1OC1c1cc([N+](=O)[O-])ccc1OC (stereo not drawn)	-2	-1	-1	-1	1
CC1CCN(c2ccc3nnc(CCC(=O)NC(C)C)n3n2)CC1	0	0	-2	0	0
CCc1cc(=O)oc2cc(OC(C)C(=O)NCC3CCC(C(=O)O)CC3)c(Cl)cc12 (stereo not drawn)	2	1	-1	2	5.9*
CNS(=O)(=O)c1cccc(C(=O)OCC(=O)Nc2ccc(OC)cc2[N+](=O)[O-])c1	-1	-1	-2	-1	4.3*
Oc1ccc(Nc2nc(-c3cccnc3)cs2)cc1	/	/	/	/	0
COc1cc(CN(C)CCc2ccccc2)ccc1OCc1ccccc1	2	-2	0	0	0
CC(=O)O[C@H]1CC[C@@]2(C)C(CCC3C2CC[C@]2(C)OC(=O)CCC32)C1 (stereo partly drawn)	0	-1	-1	1	5.0*
O=[N+]([O-])c1ccc(Br)c(CN2CCN(c3ncc(Cc4ccccc4)cn3)CC2)c1	1	0	-1	1	/
O=C(CCCc1ccccc1)NC1CC1	1	5.7*	-1	0	0
COc1ccc(C(=O)OCCc2sc[n+](CC(=O)c3ccccc3)c2C)cc1	2	0	-2	-1	4.5*
Cc1c(N=C2C=CC(=O)c3ccccc32)c(=O)n(-c2ccccc2)n1C	4	5	1.4*	0	2
SMILES	hgDAF-12 ag	hcDAF-12 act	ssDAF-12 act	DAX1 inh-1	DAX1 inh-2
CCn1nccc1C(=O)Nc1nccs1	2	3	-1	0	1
Cc1c(C(=O)O)sc2nc(-c3cccs3)cc(C(F)(F)F)c12	2	1	0	0	1
CC(C)CCN(C)C1CCN(C(=O)Nc2ccc(Cl)cc2)CC1	0	-2	0	0	/
CCOc1ccccc1-c1ccc(C(=O)NCc2ccccc2)o1	-2	-1	-1	0	7.3*
O=C1CC(N2CCN(c3ccccn3)CC2)C(=O)N1c1ccc(F)cc1 (stereo not drawn)	1	0	1.7*	0	/
CCCCCC(=O)N1C[C@@H](O)[C@H](n2cc(C3CC3)nn2)C[C@@H]1c1ccc(Cl)cc1	-1	0	-1	0	4.6*
Clc1ccc2c(c1)[C@H]1OCC[C@H]1[C@@H](c1ccco1)N2	8	5	0	2	2
CCN1C(=O)C(=CC=CN(C)c2ccccc2)SC1=S	7	0	0	2	4.7*
O=C(NCc1cccnc1)c1cc(-c2ccccc2)on1	12*	1	-1	1	2
COc1cc(CN2C(=O)C(C)ON=C2c2ccccc2F)cc(OC)c1 (stereo not drawn)	0	-4	-1	-1	/
CC(=O)N1N=C(c2ccc(C)cc2)OC1c1ccc(C(C)C)cc1 (stereo not drawn)	4	1	-1	1	4.5*
COc1ccc(-c2nc3cc(C)c(Br)c(C)n3c2CC2CCCCC2)cc1OC	0	0	1	2	/
Cc1csc(NC(=O)c2cc(C)oc2C)n1	9	0	0.9*	1	1
CCOc1ncccc1C(=O)NCc1ccccc1Cl	1	-1	-2	0	5.7*
Cc1ccc(S(=O)(=O)Nc2cc(C)cc(CCNC=O)c2C)cc1	-1	-1	0	-1	0
Cc1ccc(S(=O)(=O)N2OC(c3ccccc3)C[C@H]2CC=C(c2ccccc2)c2ccccc2)cc1 (stereo partly drawn)	-1	-1	-1	/	/
Nc1nc(CCl)nc(Nc2ccccc2)n1	3	2	-2	-1	-2
Cn1cccc1/C=N/NC(=O)c1ccccn1	12*	2	0	3.7*	1
CCCCOc1ccc(C(=O)OCC(=O)N2CCOCC2)cc1	2	-2	-1	0	0
COC(=O)c1c(-c2cccnc2)csc1NC(=O)c1cc(C)on1	7	6.5*	0	4.5*	1
C/C(CC(=O)NCc1ccccc1Cl)=N/NC(=O)c1ccccn1	11*	5	0	2	0
COC(=O)[C@]12C[C@H](CC(=O)NCc3cccc4ccccc34)C(=O)N(Cc3ccccc3)C1=C[C@H](C1CCCC1)O[C@@H]2C	1	-4	-1	0	/
COC(=O)C1CCN(S(=O)(=O)Cc2ccccc2Cl)CC1	-4	-1	0	0	2
COc1cccc(-n2c(Cc3cc(=O)[nH]c(=O)[nH]3)nnc2SCC(=O)N2CCCCCC2)c1	-3	6.3*	0	0	3
O=C(CN1CCN(c2ccc([N+](=O)[O-])cc2)CC1)Nc1nccs1	-5	-2	-2	-1	1
Cc1cccc(S(=O)(=O)N(C)C[C@@H]2OCc3cnnn3CCCC(=O)N([C@H](C)CO)C[C@H]2C)c1	-2	-1	-1	0	0
